# Target: T1, Tyrosine-protein kinase ITK/TSK (Homo sapiens) (UniProt Q08881)
# T1 sequence (whole entry): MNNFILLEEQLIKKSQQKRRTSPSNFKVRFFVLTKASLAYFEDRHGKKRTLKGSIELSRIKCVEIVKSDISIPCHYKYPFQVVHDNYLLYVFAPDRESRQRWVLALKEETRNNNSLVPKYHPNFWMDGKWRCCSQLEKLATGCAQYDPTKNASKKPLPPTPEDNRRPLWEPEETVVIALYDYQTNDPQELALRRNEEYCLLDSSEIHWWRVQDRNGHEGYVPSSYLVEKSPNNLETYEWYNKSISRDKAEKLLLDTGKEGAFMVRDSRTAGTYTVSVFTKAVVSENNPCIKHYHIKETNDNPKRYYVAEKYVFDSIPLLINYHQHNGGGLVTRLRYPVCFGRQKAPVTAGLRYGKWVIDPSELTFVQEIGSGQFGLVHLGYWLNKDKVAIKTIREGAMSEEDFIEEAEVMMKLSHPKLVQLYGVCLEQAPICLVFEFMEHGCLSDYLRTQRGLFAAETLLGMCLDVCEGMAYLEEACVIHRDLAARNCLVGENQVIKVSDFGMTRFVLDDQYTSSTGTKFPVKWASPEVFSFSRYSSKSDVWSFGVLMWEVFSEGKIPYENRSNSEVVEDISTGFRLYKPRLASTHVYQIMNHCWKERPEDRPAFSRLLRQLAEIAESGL
# Settings: at 1 µM
# 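Also: values are mean percent inhibition of ITK from the GSK PKIS screen.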
row,Compound,inhibition
1,COc1ccc(CNC(=O)c2ccc(-c3cc(-c4nnc(C)o4)ccc3C)cc2)cc1,2.72%
2,Fc1ccc(-c2cc(-c3c[nH]nc3-c3ccccn3)ccn2)cc1,0.13%
3,CS(=O)(=O)CCNCc1ccc(-c2ccc3ncnc(Nc4ccc(OCc5ccccc5)c(C(F)(F)F)c4)c3c2)o1,2.16%
4,COc1ccc2c(-c3ccnc(Nc4cccc(OC(F)(F)F)c4)n3)cnn2n1,2.38%
5,c1ccc(-c2nc3n(c2-c2ccc4c(c2)OCO4)CCC3)nc1,0.24%
6,COc1ccc(-c2cc(-c3c[nH]nc3-c3ccccn3)ccn2)cc1,2.05%
7,COc1ccc(-c2cc3c(N)ncnc3o2)cc1,0.68%
8,FC(F)(F)c1cccc(-c2nn3ncccc3c2-c2ccnc(Nc3ccc4c(c3)OCCO4)n2)c1,2.97%
9,N#Cc1c(NC(=O)CN2CCOCC2)sc2c1CCCC2,3.52%
10,COC(=O)Nc1nc2ccc(Oc3ccc(NC(=O)Nc4cccc(Cl)c4)cc3)cc2[nH]1,0.42%
11,CN1CCC(n2cnc(-c3ccc(F)cc3)c2-c2ccnc(Nc3ccccc3)n2)CC1,1.68%
12,Clc1ccc(-c2nn3ncccc3c2-c2ccnc(Nc3ccccc3)n2)cc1,2.29%
13,COc1ccc(-c2nn3ncccc3c2-c2ccnc(Nc3ccc4c(c3)OCCO4)n2)cc1,0.71%
14,Nc1nc(-c2ccc(F)cc2)c(-c2ccc3ncccc3n2)s1,2.71%
15,COc1ccc2[nH]c3c4[nH]c5ccc(OC)cc5c4c4c(c3c2c1)C(=O)NC4=O,6.11%
16,Cc1ccc(O)cc1Nc1ccnc2cc(-c3ccccn3)ccc12,2.42%
17,NS(=O)(=O)c1ccc(N/N=C2\C(=O)Nc3ccc4ncccc4c32)cc1,18.5%

row,Compound,inhibition
1,CCN1CCC(CC(=O)Nc2n[nH]c3nnc(-c4cccc(F)c4F)cc23)CC1,1.3%
2,COc1cccc(-c2c[nH]c3c(N/N=C/c4ccncc4)ncnc23)c1,3.59%
3,NC(=O)c1sc(-n2cnc3ccc(C(F)(F)F)cc32)cc1OCc1ccccc1Br,-0.19%
4,CC(C)COC(=O)c1ccc2c(c1)/C(=C/Nc1ccc(S(N)(=O)=O)cc1)C(=O)N2,5.29%
5,CCn1c(-c2nonc2N)nc2cnc(Oc3cccc(NC(=O)c4ccc(N(C)C)cc4)c3)cc21,0.86%
6,Fc1cccc(COc2ccc(Nc3ncnc4sc(-c5ccco5)cc34)cc2Cl)c1,3.14%
7,CC(=O)NCc1cccc(C#Cc2cncnc2Nc2ccc(OCc3cccc(F)c3)c(Cl)c2)c1,0.81%
8,CS(=O)(=O)CCNCc1coc(-c2ccc3ncnc(Nc4ccc(OCc5ccccc5)cc4)c3c2)c1,1.57%
9,Cc1ccc2c(-c3ccnc(Nc4ccccc4)n3)c(-c3ccc(F)cc3)nn2n1,2.3%
10,O=S(=O)(CCNCc1ccc(-c2ccc3ncnc(Nc4ccc(OCc5cccc(F)c5)c(Cl)c4)c3c2)o1)c1ccccc1,2.79%
11,CCNC(=O)O[C@H]1CN[C@H](C#Cc2cc3ncnc(Nc4ccc(OCc5cccc(F)c5)c(Cl)c4)c3s2)C1,1.96%
12,c1ccc(COc2ccc(Nc3ncnc4ccc(-c5ccco5)cc34)cc2)cc1,0.76%
13,COC(=O)c1sc(-n2cnc3cc(OC)c(OC)cc32)cc1OCc1ccccc1C(F)(F)F,1.09%
14,Cc1cccc2c1NC(=O)/C2=N\Nc1ccc(S(N)(=O)=O)cc1,2.45%
15,CC(=O)Nc1cccc(C#Cc2cncnc2Nc2ccc(OCc3cccc(F)c3)c(Cl)c2)c1,2.79%
16,CCn1c(-c2nonc2N)nc2ccccc21,0.89%

# From ChEMBL document CHEMBL1961873, “Compounds: GSK PKIS; Assays: Nanosyn kinase panel” (2012)
